Reference: the supplement of paper PMC6522484
± gives the standard deviation of the averaged measurements.

What was measured:
DLD1 [1] = assay: cell viability (CellTiter-Glo) relative to plate median (fraction of plate median); higher = more viable cells; conditions: 5 µM; treatment time 24 h; reporter: 7TFP
Procedure, shortened: (§1)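 On parallel plates, a Tecan F500 reader recorded either firefly luciferase or CellTiterGlo luminescence. The plates held colorectal cancer cells stably transduced with lentiviral TCF/Wnt firefly luciferase reporters (7TFP or TCF4/Wnt), seeded in 384-well format and treated 24 h later with library compounds at a final 5 µM for 24 h. Per-well signals were normalised to the plate median (webcellHTS2, additive, no log transformation), and two independent replicates were averaged.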

HCT116 = assay: as above; conditions: 5 µM; treatment time 24 h; reporter: TCF4/Wnt
Procedure, shortened: as §1

SW480 [2] = assay: as above; conditions: 5 µM; treatment time 24 h; reporter: 7TFP
Procedure, shortened: as §1

DLD1 [3] = assay: TCF/Wnt firefly luciferase reporter signal relative to plate median (fraction of plate median); higher = higher Wnt reporter signal; conditions: 5 µM; treatment time 24 h; reporter: 7TFP
Procedure, shortened: as §1

SW480 [4] = assay: as above; conditions: 5 µM; treatment time 24 h; reporter: 7TFP
Procedure, shortened: as §1

SMILES	cell viability (DLD1 [1])	cell viability (HCT116)	cell viability (SW480 [2])	TCF/Wnt firefly luciferase reporter signal (DLD1 [3])	TCF/Wnt firefly luciferase reporter signal (SW480 [4])
COc1ccc(C(Cl)=C(c2ccc(OC)cc2)c2ccc(OC)cc2)cc1	1.01 ± 0.044	1.12 ± 0.05	0.978 ± 0.032	0.915 ± 0.19	0.877 ± 0.17
COc1ccc(-c2coc3cc(OC)cc(OC)c3c2=O)cc1	1.03 ± 0.086	1.04	1.035 ± 0.0071	0.963 ± 0.11	1.04 ± 0.028
Nc1ncnc2c1ncn2[C@@H]1O[C@H](CO)[C@@H](O)[C@H]1O	1.06 ± 0.014	1.06 ± 0.09	1.04 ± 0.035	1.07 ± 0.17	1.15 ± 0.028
Cc1cc(C2CCCCC2)n(O)c(=O)c1	1.02 ± 0.014	0.454 ± 0.12	1.24 ± 0.18	0.795 ± 0.077	1 ± 0.13
CCCCC(=O)O[C@]1(C(=O)CO)[C@@H](C)C[C@H]2[C@@H]3CCC4=CC(=O)C=C[C@]4(C)[C@@]3(F)[C@@H](O)C[C@@]21C	1.04 ± 0.021	1.15 ± 0.028	0.987 ± 0.047	0.868 ± 0.011	0.942 ± 0.22
C[N+](C)(C)C[C@H](O)CC(=O)[O-]	0.964 ± 0.028	0.976 ± 0.022	0.965 ± 0.014	0.921 ± 0.014	0.961 ± 0.069
NNCCc1ccccc1	0.995 ± 0.11	0.943 ± 0.069	0.98 ± 0.042	1.26 ± 0.2	1.22 ± 0.014
CCCCNc1cc(C(=O)O)cc(S(N)(=O)=O)c1Oc1ccccc1	1.015 ± 0.0071	0.947 ± 0.022	1.04 ± 0.035	1.03 ± 0.16	1.06 ± 0.057
C[C@H]1[C@H](C)CC[C@]2(C(=O)O)CC[C@]3(C)C(=CC[C@@H]4[C@@]5(C)C[C@@H](O)[C@H](O)[C@@](C)(CO)[C@@H]5[C@H](O)C[C@]43C)[C@H]12	1.01 ± 0.048	1.09 ± 0.099	0.985 ± 0.0085	0.919 ± 0.05	1.045 ± 0.0071
NS(=O)(=O)c1cc2c(cc1Cl)NC(C1CC3C=CC1C3)NS2(=O)=O (stereo not given)	0.973 ± 0.052	0.962 ± 0.0071	0.983 ± 0.0042	1.1 ± 0.035	0.879 ± 0.04
N=C(N)NS(=O)(=O)c1ccc(N)cc1	0.943 ± 0.044	0.892 ± 0.057	0.981 ± 0.027	0.962 ± 0.033	0.986 ± 0.048
Cn1nnnc1SCC1=C(C(=O)O)N2C(=O)[C@@H](NC(=O)[C@H](O)c3ccccc3)[C@H]2SC1	1.05 ± 0.064	0.949 ± 0.03	1.01 ± 0.037	0.878 ± 0.03	0.989 ± 0.072
C/C=C(\CO)C(=O)O[C@H]1[C@H](O)[C@@H](C(=O)OC)O[C@@H]2C[C@H]3O[C@@H](n4cnc5c(N)ncnc54)[C@H](OC)[C@H]3O[C@]21O [Herbicidin A]	1.06 ± 0.014	0.843 ± 0.045	0.982 ± 0.054	0.933 ± 0.095	0.898 ± 0.064
CC1=C(/C=C/C(C)=C/C=C/C(C)=C/C=C/C=C(C)/C=C/C=C(C)/C=C/C2=C(C)C(=O)[C@@H](O)CC2(C)C)C(C)(C)C[C@H](O)C1=O	1.05 ± 0.057	1.07 ± 0.042	1 ± 0.027	1.06 ± 0.11	0.824 ± 0.099
C[C@H](N)[C@H](O)c1cccc(O)c1	0.955 ± 0.052	0.997 ± 0.075	1.06 ± 0.035	0.918 ± 0.074	0.915 ± 0.0071
O=c1cc[nH]c(=S)[nH]1 [Thiouracil]	1.08 ± 0.17	1.12 ± 0.11	1.04 ± 0.064	0.944 ± 0.093	0.8625 ± 0.00071
C=CC(C)(O)CCC1C(=C)CC(OC(C)=O)C2C(C)(C)CCCC12C (stereo not given)	0.929 ± 0.03	0.908 ± 0.041	0.971 ± 0.033	0.798 ± 0.013	0.87 ± 0.17
CCCCCCOc1ccccc1C(N)=O	0.9695 ± 0.0078	0.954	0.962 ± 0.041	1.09 ± 0.21	1.11 ± 0.13
COc1ccc(-c2cc(=O)c3c(OC)c(OC)c(OC)c(OC)c3o2)cc1	1 ± 0.064	0.932 ± 0.059	1.05 ± 0.05	1.13 ± 0.042	0.961 ± 0.0028
O=C1O[C@H](CO)[C@@H](O)[C@H](O)[C@H]1O	1.005 ± 0.0071	1.035 ± 0.0071	1.085 ± 0.0071	0.949 ± 0.051	0.945 ± 0.13
Clc1ccc2c(c1)C(N1CCNCC1)=Nc1ccccc1O2	1.045 ± 0.0071	1.085 ± 0.0071	0.995 ± 0.021	0.789 ± 0.058	0.905 ± 0.042
CCN(CC)CCOC(=O)C(c1ccccc1)c1ccccc1	0.982 ± 0.068	0.972 ± 0.054	0.917 ± 0.036	0.904 ± 0.14	0.929 ± 0.0057
CC(C)c1c(O)c(-c2cc3c(c(C(C)C)c2O)CCC2C(C)(C)CCC[C@]32C)cc2c1CCC1C(C)(C)CCC[C@]21C (stereo not given in full)	1.02 ± 0.083	1.07 ± 0.1	1.02 ± 0.035	1.26 ± 0.26	1.09 ± 0.014
COc1ccc(C=CC(=O)O)cc1OC	0.993 ± 0.0099	1.06 ± 0.085	1.02 ± 0.053	1.12 ± 0.042	0.987 ± 0.033
CCCc1nn(C)c2c(=O)[nH]c(-c3cc(S(=O)(=O)N4CCN(C)CC4)ccc3OCC)nc12	1 ± 0.067	0.981 ± 0.21	0.978 ± 0.013	1.02 ± 0.042	1.09 ± 0.028
C=CCCCCCCCCCCCC(O)CC(O)COC(C)=O (stereo not given)	0.995 ± 0.0071	0.9555 ± 0.0064	1.005 ± 0.0071	0.866 ± 0.1	0.962 ± 0.021
N=C(N)N	0.982 ± 0.025	0.95 ± 0.16	1.02 ± 0.014	0.924 ± 0.076	1.025 ± 0.0071
CC(=O)O[C@H]1C[C@@H](OC(C)=O)C(C)(C)C2CC(=O)[C@]3(C)C(CC[C@@]4(C)[C@H](C(=O)O)OC(=O)C5OC543)[C@]21C (stereo not given in full)	0.985 ± 0.093	0.922 ± 0.028	1.01 ± 0.032	0.826 ± 0.027	0.95 ± 0.21
CCCCC1C(=O)N(c2ccccc2)N(c2ccccc2)C1=O	1.02 ± 0.063	0.987 ± 0.12	1.035 ± 0.0071	1.14 ± 0.085	1.01 ± 0.024
COc1ccc(-c2cc(=O)c3c(OC)c(OC)c(OC)c(OC)c3o2)cc1OC	0.9 ± 0.064	0.914 ± 0.059	1.04 ± 0.067	0.951 ± 0.034	0.992 ± 0.011
